These results are taken from PubChem BioAssay.

Assay [1] can be described thus: reducers of endogenous Her2 protein level, primary screen, SKBR3 breast tumor cells, AlphaScreen, ATP viability (AID 461;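 active = Her2 level under about 52% in both replicate screens, with viability over 70% of control, limit read from the data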;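 as to Her2 level: lower value means less Her2 protein in the cells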;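 as to viability: percent of carrier control wells set as 100% viability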). The settings on record: 18-24 h, measured here: SKBR3 viability, ATP luminescence, at 10 µM. On the technique in general: Alpha assays give light when donor and acceptor beads are brought close together.
Assay [2] deals with Receptor tyrosine-protein kinase erbB-2 (Homo sapiens) (UniProt P04626). The description is as above. The following applies: 18-24 h, at 10 µM, stronger effect = lower value.
Assay [3] is described as follows: SK-BR-3 cell growth inhibitors, pilot screen, 24 h, human (AID 572;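 active = viability at or below 10% of carrier control in both of two separate runs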;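 also: compound exposure lasted between 18 and 24 h rather than exactly 24 h; 100% = carrier-treated control wells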). The settings on record: SK-BR-3 viability, CellTiter-Glo luminescence, at 10 µM, stronger effect = lower value. In general terms: ATP-based viability assays read luminescence as a measure of living cells.
Assay [4] in a line: HUVEC growth inhibition – cell-based, human, primary screen (AID 575;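 active = viability at or below 30% in both replicate assays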;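 also: 100% = median of untreated cell wells with 0.1% DMSO on each plate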). The following applies: HUVEC proliferation, CellTiter-Glo luminescence, 72 h; at 10 µM; stronger effect = lower value.
A short description of assay [5]: growth inhibitors of H69AR lung tumor, primary screen, human, duplicate replicates (AID 580).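 Also: 100% = mean luminescence of untreated wells and 0% = no signal.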 The settings on record: H69AR lung tumor cells viability, ATP luminescence, 72 h; at 10 µM; stronger effect = lower value.
A short description of assay [6]: reversal of MRP1-mediated doxorubicin resistance, pilot screen, H69AR cells, doxorubicin co-treatment (AID 601;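 active = viability loss from added drug above about 55%, and viability with drug at most 40%, in both replicates, limit read from the data, passing the limit was not always enough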). The following applies: CellTiter-Glo, 72 h, at 10 µM; for differential viability (reversal): stronger effect = higher value.
Assay [7] is described as follows: 384-well plate pilot, post-Golgi transport modulator project, inhibition of yeast transport mutant growth (AID 636; in the data active = inhibition above about 31%). The following applies: absorbance 615 nm, about 18 h, stronger effect = higher value.
The nature of assay [8]: growth suppression of yeast trafficking mutant, preliminary HTS, modulators of trafficking downstream of Golgi apparatus project, 1536-format plate, OD 615 nm (AID 637; in the data active = inhibition above about 30%). The following applies: yeast transport mutant growth, absorbance 615 nm, 18 h; stronger effect = higher value.
Assay [9] in a line: OD615 S. cerevisiae growth inhibition, permissive medium, pilot counter-assay, permissive growth control for S. cerevisiae lifespan shortening project (AID 705;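 active = growth inhibition above 25% in both replicates, a cutoff set 3 SD above the mean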). The following applies: OD615, 24 h, at 10 µM, stronger effect = higher value.
Assay [10] is described as follows: Restrictive medium S. cerevisiae growth inhibition, OD615, pilot screen of yeast lifespan reduction project, restrictive growth control (AID 706;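 active = growth inhibition above a set limit, 3 SD over mean compound inhibition, in both replicates, cut at about 43% in these data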;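 also: modified DeaD lifespan yeast strain shifted to restrictive glucose medium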). The settings on record: OD615, 48 h, at 10 µM, stronger effect = higher value.
Assay [11] is described as follows: viability gain of MRP-1-high H69AR cells under doxorubicin, pilot screen, MRP-1 activator project, CellTiter-Glo, duplicate (AID 807;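 active = viability increase at or above a cutoff of the median across tested compounds plus 3 SD, cut at about 8.5% in these data, passing the limit was not always enough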;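 also: compound pretreatment 18-22 h then 72 h combined with doxorubicin; 0% = doxorubicin alone and 100% = vehicle without doxorubicin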). The following applies: H69AR viability with doxorubicin, CellTiter-Glo luminescence; at 10 µM; stronger effect = higher value.
Assay [12] is described as follows: growth suppression of beta-catenin knockout HCT116, pilot screen, human colon tumor cells (AID 823;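 active = cell viability at or below a set limit in both duplicate runs, the limit being the all-compound median minus 4 SD, cut at about 23% in these data, passing the limit was not always enough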;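 also: 0% = wells killed by 20 µM Hyamine and 100% = untreated DMSO cell wells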). The following applies: CellTiter-Glo, 60 h, at 10 µM, stronger effect = lower value.
Assay [13] in a line: growth suppression of PTEN-deleted HCT116, pilot screen, cell-based, HCT116 clonal line, CellTiter-Glo (AID 824;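 active = viability at or below 27.92% in each of two runs, the all-compound median minus 4 SD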;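 also: 0% = 20 µM Hyamine control and 100% = vehicle cell control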). The settings on record: 60 h, at 10 µM, stronger effect = lower value.
Assay [14] can be described thus: inhibitors of the yeast RAM network, pilot screen, dse1pr::URA3 reporter, 5-FOA selection (AID 869;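 active = inhibition over a set limit, the all-compound mean plus 3 SD, in both replicate runs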;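 also: 0% = DMSO wells with no growth and 100% = 10 µM 1-NA-PP1 with full growth; RAM network block rescues cells from 5-FOA so hits raise OD615 growth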). The following applies: S. cerevisiae dse1pr::URA3 5-FOA growth, OD615, 2 d; at 10 µM; stronger effect = higher value; strain carries analog-sensitive mutant Cbk1 kinase.
Assay [15] can be described thus: RAM signaling pathway blockade in yeast – S. cerevisiae, Pdr1DBD-CYC8 efflux-inhibited sensitized strain, primary screen (AID 1298;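 active = RAM network inhibition above 8.4% in each of two replicates, 3 SD over the compound average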;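 also: 0% = DMSO untreated cells without growth and 100% = 10 µM 1-NA-PP1 full growth; higher means more yeast growth rescued from 5-FOA killing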). The following applies: S. cerevisiae cbk1-as DSE1-URA3 strain, 5-FOA growth OD615, 2 d; at 50 µM; stronger effect = higher value.
The mark [16] stands for this setting: H69AR cells + 2 uM doxorubicin, measured here: viability with 2 uM doxorubicin, stronger effect = lower value.
Setting [17] is: H69AR cells, compound alone cytotoxicity.

Structures are written as SMILES. Results filed as inconclusive are left out. Active and inactive are the calls of the source.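 The calls were made as follows, unless noted: active = viability at or under a set limit in both replicates, limit being median viability minus 3 SD (cut at about 48% in these data, passing the limit was not always enough); inconclusive = at or under the limit in just one replicate; inactive = at or above the limit in both replicates.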

Receptor tyrosine-protein kinase erbB-2 (Homo sapiens), sequence (P04626 whole entry, looked up): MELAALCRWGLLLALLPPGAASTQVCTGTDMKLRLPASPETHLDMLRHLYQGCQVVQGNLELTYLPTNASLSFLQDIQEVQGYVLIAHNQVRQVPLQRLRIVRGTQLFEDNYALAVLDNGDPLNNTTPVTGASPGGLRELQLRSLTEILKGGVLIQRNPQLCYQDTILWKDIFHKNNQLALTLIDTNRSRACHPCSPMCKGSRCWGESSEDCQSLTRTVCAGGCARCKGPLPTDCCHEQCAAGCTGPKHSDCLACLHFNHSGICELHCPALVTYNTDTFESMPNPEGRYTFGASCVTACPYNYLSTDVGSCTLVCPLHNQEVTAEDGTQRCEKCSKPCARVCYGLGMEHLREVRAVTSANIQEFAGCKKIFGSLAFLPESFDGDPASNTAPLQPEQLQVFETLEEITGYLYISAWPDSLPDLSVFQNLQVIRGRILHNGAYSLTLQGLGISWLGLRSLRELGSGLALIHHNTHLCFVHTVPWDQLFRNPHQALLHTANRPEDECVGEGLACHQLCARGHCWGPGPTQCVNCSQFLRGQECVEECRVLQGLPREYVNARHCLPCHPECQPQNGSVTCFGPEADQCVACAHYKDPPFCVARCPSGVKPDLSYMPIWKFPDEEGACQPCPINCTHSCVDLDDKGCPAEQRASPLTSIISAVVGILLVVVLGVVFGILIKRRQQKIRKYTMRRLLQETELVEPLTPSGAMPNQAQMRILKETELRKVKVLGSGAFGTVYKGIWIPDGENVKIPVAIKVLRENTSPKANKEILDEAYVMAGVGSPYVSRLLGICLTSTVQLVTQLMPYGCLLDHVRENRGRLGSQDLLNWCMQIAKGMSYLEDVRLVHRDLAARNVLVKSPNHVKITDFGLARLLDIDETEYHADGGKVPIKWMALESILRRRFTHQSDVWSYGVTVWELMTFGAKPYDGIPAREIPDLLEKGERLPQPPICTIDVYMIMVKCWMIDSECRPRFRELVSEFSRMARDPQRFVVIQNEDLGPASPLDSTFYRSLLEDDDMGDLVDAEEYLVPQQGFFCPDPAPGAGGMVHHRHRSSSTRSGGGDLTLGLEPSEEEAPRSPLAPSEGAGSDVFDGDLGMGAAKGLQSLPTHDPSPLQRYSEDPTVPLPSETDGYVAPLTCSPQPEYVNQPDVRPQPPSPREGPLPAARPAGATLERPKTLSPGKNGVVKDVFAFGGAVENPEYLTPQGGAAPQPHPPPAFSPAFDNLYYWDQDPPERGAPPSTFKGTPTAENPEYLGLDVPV

In the case of `O=C1CCCc2c1cc(C(=O)NCCCN1CCOCC1)c(=O)n2-c1ccc(Cl)cc1`, the viability (as a rule, a read-out of living cells in per cent, often relative to untreated cells) in [1] is 97%; in assay [3], 97% (inactive); in assay [4], 89.9% (inactive); in assay [5] it was 93.1% (inactive); in [6] (setting [16]), 82.5%; in [6] (setting [17]) it was 93.1%. In addition, the results for the viability in assay [12] and in assay [13] were 100% (inactive) and 104% (inactive), respectively. Besides, in [2], the Her2 level was 95.5% (inactive). Moreover, the differential viability (reversal) in assay [6] (H69AR cells + 2 uM doxorubicin) is 10.6% (inactive). For the same compound, the inhibition (usually the drop in the measured response relative to a control, in per cent) in assay [7] is -5.07% (inactive); in [8] it was 0.83% (inactive); in assay [14], 1.44% (inactive). Also, the growth inhibition in [9] was -14.6% (inactive); in assay [10] it was -19.1% (inactive). Besides, in assay [11], the viability increase was -2.29% (inactive). The RAM network inhibition in assay [15] was 2% (inactive).
As to `CC(=O)c1ccc(OCC(O)CN2CCN(Cc3ccc4c(c3)OCO4)CC2)cc1` (stereo not drawn), the viability is 102% in [1]; 102% (inactive) in assay [3]; 101% (inactive) in [4]; 88.7% (inactive) in assay [5]; 90.8% in assay [6] (setting [16]); 88.7% in assay [6] (setting [17]). For the same compound, the viability was 102% (inactive) in assay [12] and 92.4% (inactive) in assay [13]. In addition, in [2], the Her2 level is 102% (inactive). Further, the differential viability (reversal) in [6] (H69AR cells + 2 uM doxorubicin) is -2.19% (inactive). In addition, the figures for the inhibition in assay [7], in [8] and in assay [14] were -6.13% (inactive), 2.5% (inactive) and 1.67% (inactive), respectively. For the same compound, the growth inhibition in assay [9] is -5.95% (inactive); in [10], -5.68% (inactive). Also, the viability increase in assay [11] is -0.65% (inactive). In addition, in assay [15], the RAM network inhibition is 1.31% (inactive).
Turning to `CCOC(=O)Cc1nnc(NC(=O)c2ccccc2OCC)s1`, the viability in assay [1] was 100%; in assay [3] it was 100% (inactive); in assay [4], 103% (inactive); in [5], 98% (inactive); in assay [6] (setting [16]) it was 88.1%; in [6] (setting [17]), 98%. For the same compound, the viability in assay [12] and in [13] was 102% (inactive) in each case. Also, in [2], the Her2 level is 92.5% (inactive). Moreover, the differential viability (reversal) in assay [6] (H69AR cells + 2 uM doxorubicin) is 9.93% (inactive). The inhibition was 0% (inactive) in [7], -4.26% (inactive) in assay [8] and 1.33% (inactive) in assay [14]. Moreover, the growth inhibition in assay [9] is -9.41% (inactive); in assay [10] it was -14.8% (inactive). Also, the viability increase in assay [11] is -0.28% (inactive). Besides, in assay [15], the RAM network inhibition was 3.5% (inactive).
`COc1cccc(NC(=O)c2nc3nc(C)cc(C(F)F)n3n2)c1`: the viability in assay [1] was 100%; in assay [3], 100% (inactive); in assay [4], 93.9% (inactive); in assay [5], 84% (inactive); in assay [6] (setting [16]) it was 86.8%; in assay [6] (setting [17]), 84%. Besides, the viability in [12] was 107% (inactive); in assay [13], 101% (inactive). The Her2 level in assay [2] was 106% (inactive). For the same compound, in assay [6] (H69AR cells + 2 uM doxorubicin), the differential viability (reversal) was -2.74% (inactive). Besides, the results for the inhibition in assay [7], in assay [8] and in [14] were 1.47% (inactive), 4.5% (inactive) and 0.62% (inactive), respectively. Also, the figures for the growth inhibition in assay [9] and in assay [10] were -11.3% (inactive) and -11.1% (inactive), respectively. Moreover, the viability increase in assay [11] is 1.69% (inactive). Moreover, the RAM network inhibition in assay [15] is -0.33% (inactive).
On to `O=C(COc1ccc(=O)n(-c2ccccc2)n1)Nc1ccccc1`, for which the viability in [1] was 96%; in [3], 96% (inactive); in assay [4], 102% (inactive); in [5], 98.8% (inactive); in [6] (setting [16]) it was 92.4%; in [6] (setting [17]), 98.8%. In addition, the viability is 109% (inactive) in assay [12] and 98.6% (inactive) in [13]. For the same compound, in assay [2], the Her2 level is 95.5% (inactive). Moreover, the differential viability (reversal) in assay [6] (H69AR cells + 2 uM doxorubicin) is 6.32% (inactive). The inhibition in assay [7] is -4.4% (inactive); in assay [8] it was 0.82% (inactive); in assay [14] it was 2.81% (inactive). Further, the growth inhibition in assay [9] is -1.58% (inactive); in assay [10], 9.99% (inactive). In assay [11], the viability increase was -1.83% (inactive). Also, the RAM network inhibition in [15] was 1.04% (inactive).
As to `O=C(CN1CCN(Cc2ccc(F)cc2Cl)C1=O)NCCCN1CCOCC1`, the viability was 99% in [1]; 99% (inactive) in assay [3]; 95.2% (inactive) in assay [4]; 102% (inactive) in assay [5]; 87.8% in assay [6] (setting [16]); 102% in assay [6] (setting [17]). Moreover, the viability in assay [12] was 94.5% (inactive); in assay [13], 97.3% (inactive). Besides, the Her2 level in assay [2] is 104% (inactive). Besides, the differential viability (reversal) in assay [6] (H69AR cells + 2 uM doxorubicin) was 14% (inactive). The inhibition in [7] was -3.07% (inactive); in [8] it was -5.08% (inactive); in [14] it was 0.47% (inactive). In addition, the growth inhibition in assay [9] was -6.96% (inactive); in assay [10], 8.75% (inactive). Besides, the viability increase in assay [11] is -0.41% (inactive). Also, the RAM network inhibition in assay [15] is 1.91% (inactive).
`COc1ccccc1N1C(=O)CCC1(C#N)c1ccccc1` (stereo not drawn): the viability in assay [1] was 97%; in [3] it was 97% (inactive); in [4] it was 104% (inactive); in [5], 117% (inactive); in assay [6] (setting [16]), 96.9%; in assay [6] (setting [17]), 117%. For the same compound, the viability in [12] is 108% (inactive); in assay [13] it was 99.7% (inactive). Besides, the Her2 level in [2] is 102% (inactive). Also, in [6] (H69AR cells + 2 uM doxorubicin), the differential viability (reversal) was 20.5% (inactive). In addition, the inhibition in [7] is 0.68% (inactive); in [8] it was -3.49% (inactive); in assay [14], 1.52% (inactive). Moreover, the growth inhibition in assay [9] was -7.28% (inactive); in assay [10], 0.615% (inactive). Also, the viability increase in assay [11] is -1.56% (inactive). Further, in [15], the RAM network inhibition was 2.81% (inactive).
`CC1Cc2nc(SCC(=O)Nc3ccc4c(c3)OCO4)n(-c3ccc(F)cc3)c(=O)c2S1` (stereo not drawn): the viability in [1] was 90.5%; in [3], 90.5% (inactive); in [4], 79.2% (inactive); in assay [5], 89.2% (inactive); in assay [6] (setting [16]) it was 87.1%; in [6] (setting [17]), 89.2%. Besides, the viability in assay [12] is 93.6% (inactive); in assay [13], 86.7% (inactive). For the same compound, the Her2 level in assay [2] was 98% (inactive). The differential viability (reversal) in [6] (H69AR cells + 2 uM doxorubicin) was 2.12% (inactive). For the same compound, the inhibition in assay [7] is -5.87% (inactive); in assay [8], 9.33% (inactive); in assay [14], 2% (inactive). Besides, the growth inhibition was -7.17% (inactive) in assay [9] and 5.03% (inactive) in assay [10]. Further, the viability increase in assay [11] was -2.53% (inactive). Moreover, the RAM network inhibition in assay [15] is 6.73% (inactive).
`COc1ccc(S(=O)(=O)Cc2ccc(C(=O)N3CCOCC3)o2)cc1`: the viability was 106% in assay [1]; 106% (inactive) in [3]; 94.2% (inactive) in [4]; 99.5% (inactive) in [5]; 101% in assay [6] (setting [16]); 99.5% in assay [6] (setting [17]). In addition, the viability in assay [12] is 111% (inactive); in assay [13], 99.2% (inactive). The Her2 level in [2] is 126% (inactive). The differential viability (reversal) in [6] (H69AR cells + 2 uM doxorubicin) was -1.56% (inactive). Moreover, the inhibition in assay [7] was 0% (inactive); in [8] it was -0.83% (inactive); in assay [14], 0.96% (inactive). Moreover, the growth inhibition in [9] is -4.55% (inactive); in assay [10], -13.3% (inactive). Also, the viability increase in [11] was -0.14% (inactive). Besides, in [15], the RAM network inhibition was 1.62% (inactive).
